Rows were chosen to be rich in hits. Some 2.6% of all compounds tested hit in one or more screens of this group.
Cruzain Triton = blocks cruzain activity in presence of Triton detergent. P25779. purified cruzain, Z-FR-AMC fluorescence, 0.01% Triton. Potency, µM, hits mostly inhibitors. 200,000 compounds, 0.43% hits. AID 1478; further: nearly all actives have a fitted effect of over 40% in size
Target sequence (P25779 123-467 limits assumed): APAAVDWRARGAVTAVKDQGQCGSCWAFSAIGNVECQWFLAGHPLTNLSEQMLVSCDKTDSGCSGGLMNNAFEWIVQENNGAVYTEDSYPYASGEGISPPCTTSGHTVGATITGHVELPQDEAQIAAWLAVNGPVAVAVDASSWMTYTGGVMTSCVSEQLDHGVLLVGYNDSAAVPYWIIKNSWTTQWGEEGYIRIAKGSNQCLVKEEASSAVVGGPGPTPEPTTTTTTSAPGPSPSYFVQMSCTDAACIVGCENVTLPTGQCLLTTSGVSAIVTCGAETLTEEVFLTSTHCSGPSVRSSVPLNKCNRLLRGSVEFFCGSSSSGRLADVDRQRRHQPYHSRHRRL
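Cysteine protease activity tested under reducing, mildly acidic conditions (100 mM sodium acetate pH 5.5, 5 mM DTT) plus 0.01% Triton X-100. Cruzain 1.5 nM; substrate Z-FR-AMC 2 uM; 15 min compound preincubation at room temperature.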
Cruzain inh noDet = cruzain (T. cruzi) inhibition without detergent; purified cruzain, Z-FR-AMC fluorescence, no detergent; Potency, µM, hits mostly inhibitors; 200,000 compounds, 2.3% hits; AID 1476; further: nearly all actives have a fitted effect of over 40% in size
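Detergent-free condition (0.00005% Triton X-100) in acetate buffer pH 5.5 with DTT. 1.5 nM enzyme and compound were pre-mixed 15 min, then 2 uM Z-FR-AMC substrate added; reaction progress from fluorescence change between first and third reads (60 s).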
Hits are given with their value; - = inactive; ? = inconclusive. The call rests on the fitted dose curve; in most records, active means well fitted curve in the direction sought with a large enough effect; inconclusive means small, poorly fitted or top-dose-only effect, or another doubt; inactive means no such curve, though single readings can be large; an effect the other way counts as inactive or inconclusive.

SMILES	Cruzain Triton	Cruzain inh noDet
O=C(Nc1cccc(Cl)c1)c1c(O)c2c(n(Cc3ccco3)c1=O)CCCC2	-	7.9µM
COC(=O)c1ccccc1NC(=O)CSc1nc2ccccc2nc1Cc1ccccc1OC	-	-
C/C(=N\Nc1nnc(-c2ccccc2)c(-c2ccccc2)n1)c1cccc([N+](=O)[O-])c1	-	?
CCOc1ccc(C(=O)Nc2ccc3nc(SCC(=O)N4CCc5ccccc54)sc3c2)cc1	-	-
CC(=O)C1=C(C)NC(SCC(=O)c2ccc(Cl)cc2Cl)=C(C#N)C1c1ccco1 (configuration not stated)	-	32µM
COc1cc(OC)c(NC(=O)c2cn(C3CCCC3)c(=O)c3c2c2ccccc2n3C)cc1Cl	-	-
O=C1OCCN1C(=O)[C@H]1[C@H](c2ccccc2)C(c2cccc(Cl)c2)=NN1c1ccc(Br)cc1	-	13µM
O=C(/C=C\c1ccco1)Nc1nc(-c2ccccc2)cs1	-	-
Cc1oc2c(cc(NS(=O)(=O)c3ccc(C(C)C)cc3)c3ccccc32)c1C(=O)O	?	-
O=C(NCc1ccccc1Cl)c1ccc(CSCc2cccc(F)c2)o1	-	-
CCOC(=O)c1c(-c2ccc(C)cc2)csc1NC(=O)c1cc(-c2ccc(OC)cc2)on1	-	-
N/C(=N\N=C\c1ccnc2ccccc12)SC1CC(=O)N(c2ccc(Br)cc2)C1=O (configuration not stated)	-	10µM
Cc1nn(-c2ccccn2)c2c1C(c1c(F)cccc1Cl)C1=C(N2)c2ccccc2C1=O (configuration not stated)	-	25µM
O=C1OCCN1C(=O)[C@H]1[C@H](c2ccc(Cl)cc2)C(c2ccccc2)=NN1c1ccc(Br)cc1	-	11µM
Cc1cccc(NC(=O)c2c(NC(=O)C(F)(F)F)sc3c2CCCCC3)c1	-	-
Cc1ccc(-c2noc(-c3cccnc3N(C)Cc3ccc(Cl)cc3)n2)cc1	-	-
COc1ccc(/C=C/c2nc(C#N)c(N3CCC(C)CC3)o2)cc1OC	-	?
COC(=O)c1cc(-c2ccc(Br)cc2)on1	-	-
CCOc1ccc(S(=O)(=O)N2CCCCC2)c2ccccc12	-	-
CCCCCCc1cc2cc(S(=O)(=O)c3ccc(F)c(Cl)c3)c(=O)oc2cc1O	-	20µM
COc1ccc(-n2c(C)c([N+](=O)[O-])c3ccc(O)c(CN(C)C)c32)cc1	-	25µM
N#Cc1c(NC(=O)CN2CCOCC2)oc(-c2ccccc2)c1-c1ccccc1	-	?
Cc1ccccc1OCC(=O)Nc1ccccc1C(=O)OCc1cc(=O)n2nc(C3CC3)sc2n1	-	-
O=C(Nc1ccccc1)c1cc2ccccc2o1	-	-
Oc1csc(Cc2nc(-c3ccc(-c4ccccc4)cc3)cs2)n1	-	10µM
SMILES	Cruzain Triton	Cruzain inh noDet
COc1ccc(Cl)cc1NC(=O)c1cn(C2CCCCC2)c(=O)c2c1c1ccccc1n2C	-	10µM
CCOc1ccc2c(c1)c(=O)c(C(=O)c1ccc(CC)cc1)cn2CC(=O)Nc1cccc(Cl)c1	-	-
Cc1cc(Cl)ccc1OCC(=O)O	-	-
Cc1ccc(NC(=O)/C=C\C(=O)N(c2ccc(C(C)C)cc2)C(C(=O)NCc2ccco2)c2ccc(F)cc2)cc1 (configuration not stated)	-	-
COC(=O)[C@@]1(Cc2ccccc2)C=C[C@@H](C)N1C(=O)c1ccccc1	-	-
CC1=C(C(=O)Nc2ccccc2)C(c2cc(Br)ccc2F)n2ncc(C(=O)Nc3ccccc3)c2N1 (configuration not stated)	-	20µM
Cc1ccc(-c2nnn(CC(=O)N(c3ccccc3)C(C(=O)NC3CCCC3)c3ccco3)n2)o1 (configuration not stated)	-	10µM
COc1ccc(NC(=O)C2=C(C)Nc3c(C(=O)Nc4ccc(C)cc4)cnn3C2c2cccc(Cl)c2)cc1 (configuration not stated)	-	16µM
Cc1nc2ccc(S(=O)(=O)CCC(=O)Nc3ccc(F)cc3C)cc2s1	-	-
Oc1c(Br)cc(Br)cc1CN1CCN(Cc2ccccc2)CC1	-	-
Cc1ccccc1C(=O)Nc1ccc(OCc2cc(=O)n3cccc(C)c3n2)cc1	-	-
COc1ccc(N=c2oc3cc(O)ccc3cc2C(=O)NCC2CCCO2)cc1 (configuration not stated)	-	-
CCc1ccc(NC(=O)CSc2nc3cc(C(=O)OC)ccc3c(=O)n2Cc2ccco2)cc1	-	5.01µM
O=C(CSc1nc2ccccc2c(=O)n1-c1ccccc1)NCc1ccc2c(c1)OCO2	-	-
Cc1ccccc1OCc1ccc(-c2nc(C#N)c(N3CCN(c4ccccc4)CC3)o2)o1	-	-
COc1ccc(C(=O)Nc2cc(C(C)C)c(O)c(S(=O)(=O)c3ccc(OC)cc3)c2C)cc1	-	25µM
Cc1cccc(-c2nnc(SCC(=O)Nc3ccc(C)c(C)c3)o2)c1	-	-
CCn1c(O)c(/C=C2\C=NN=C2c2ccc(C)cc2)sc1=S	-	12.6µM
COc1ccc(/C=C\C(=O)Oc2cccc(/C=N/NC(=O)Cc3ccc(OC)c(OC)c3)c2)cc1	-	-
Cc1ccc2onc(CC(=O)N3CCN(c4ccccc4F)CC3)c2c1	-	?
COc1ccc(-n2c(=O)c3ccc(C(=O)NCc4ccc(C)cc4)cc3n(Cc3cccc(Cl)c3)c2=O)cc1	-	-
Cc1cc(/C=C2\SC(=S)NC2=O)c(C)n1C1CC1	-	15.8µM
COc1cc(/C=C2/C(=N)N3C=CSC3=NC2=O)ccc1OCCCOc1ccccc1C	-	-
COc1ccc(C2CC(=O)N3CN(C4CCCCC4)CSC3=C2C#N)cc1 (configuration not stated)	20µM	-
Cc1nc(NCc2ccccc2)c2nc(-c3ccccc3)n(C(C)CN(C)C)c2n1 (configuration not stated)	-	-
SMILES	Cruzain Triton	Cruzain inh noDet
COc1cc(/C=N/NC(N)=S)ccc1OCc1ccc(C)cc1	2.2µM	1µM
COc1ccc(C(=O)Oc2c(Sc3ccccc3)c(C)nn2-c2ccccc2)c(OC)c1	-	-
CCN(C(=O)c1cn(CC)c(=O)c2cc(OC)c(OC)cc12)c1ccccc1F	-	-
CC(C)Oc1ccc(/C=N/NC(=O)C(CSCc2ccccc2)NC(=O)c2ccc([N+](=O)[O-])cc2)cc1 (configuration not stated)	-	20µM
Cc1ccc(C(=O)N2CCN(c3ccc(Cl)cc3)CC2)cc1	-	-
O=C1OCCN1C(=O)[C@H]1[C@H](c2ccc(Cl)cc2)C(c2ccc(F)cc2)=NN1c1ccc(Br)cc1	-	11µM
O=C1NC(=O)C(=Cc2cn(CCOc3ccc4c(c3)OCO4)c3ccccc23)C(=O)N1	-	?
COC(=O)c1cc(OC)c(OC)cc1NC(=O)CN1C(=O)c2ccccc2C1=O	-	?

Screening results deposited in PubChem BioAssay by National Center for Advancing Translational Sciences (NCATS).
